# Values joined by “and” are separate entries in the source; they are usually repeats but may differ in a detail not shown here. Identical values can stand only once. Inconclusive results are not listed. Entries that show only a call come without a potency. A structure can be active in one record and inactive in another. Active and inactive are the calls of the source. Calls come from the whole dose curve; as a rule, active = well fitted curve in the direction sought with a large enough effect; inconclusive = small, poorly fitted or top-dose-only effect, or another doubt; inactive = no such curve, though single readings can be large; an effect the other way counts as inactive or inconclusive.
# Columns and labels:
# [1] = Viability qHTS for spleen associated tyrosine kinase inhibitor (SYKi) naive MV4-11 cells (AID 1963823); note: nearly all actives have a fitted effect of over 40% in size; note: potency is the fitted concentration of half-maximal effect
# Outline: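 SYK inhibitor-naive MV4-11 cells, 500 per well, exposed to compounds for 72 hr at 37 C, 5% CO2. Viability read as CellTiter-Glo luminescence after 10 min at room temperature.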
# [2] = Viability qHTS for spleen associated tyrosine kinase inhibitor (SYKi) drug resistant MV4-11 cells (AID 1963824); note: nearly all actives have a fitted effect of over 35% in size; note: potency is the fitted concentration of half-maximal effect
# Outline: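 SYK-inhibitor-resistant MV4-11 AML cells were seeded at 500 per well onto compound and cultured 72 hours (37 °C, 5% CO2). CellTiter-Glo was then added, and after 10 min at room temperature, luminescence gave viability.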
# [3] = Quantitative highthroughput screen to assess conditional lethalithy of NOMO1 cells grown in RPMI1640 with untreated serum (RPMI+s) (AID 1963876); note: nearly all actives have a fitted effect of over 35% in size; note: potency is the fitted concentration of half-maximal effect
# Outline: (§1)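 Each medium arm—HPLM with 10% dialyzed FBS, or RPMI1640 with 5 mM glucose and 10% untreated or dialyzed FBS—was screened against an 11-point, 3-fold compound titration for 48 h at 37 °C, with CellTiter-Glo luminescence as endpoint.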
# [4] = Quantitative highthroughput screen to assess conditional lethalithy of NOMO1 cells grown in RPMI1640 with dialyzed fetal bovine serum (RPMI+ds) (AID 1963877); note: nearly all actives have a fitted effect of over 30% in size; note: potency is the fitted concentration of half-maximal effect; for Viability: series mostly up to about 46 µM
# Outline: as §1
# [5] = Quantitative highthroughput screen to assess conditional lethalithy of NOMO1 cells grown in Human Plasma-Like Medium with dialyzed fetal bovine serum (HPLM+ds) (AID 1963878); note: nearly all actives have a fitted effect of over 35% in size; note: potency is the fitted concentration of half-maximal effect
# Outline: as §1
# [6] = Quantitative highthroughput screen to assess conditional lethalithy of P12 Ichikawa cells grown in Human Plasma-Like Medium with dialyzed fetal bovine serum (HPLM+ds) (AID 1963879); conditions: Potency: viability; note: nearly all actives have a fitted effect of over 35% in size; note: potency is the fitted concentration of half-maximal effect; for Viability: series mostly up to about 46 µM
# Outline: as §1
# [7] = Quantitative highthroughput screen to assess conditional lethalithy of P12 Ichikawa cells grown in RPMI1640 with dialyzed fetal bovine serum (RPMI+ds) (AID 1963880); conditions: Potency: P12-Ichikawa viability; note: nearly all actives have a fitted effect of over 35% in size
# Outline: as §1
# [8] = Quantitative highthroughput screen to assess conditional lethalithy of SEM cells grown in Human Plasma-Like Medium with dialyzed fetal bovine serum (HPLM+ds) (AID 1963882); note: nearly all actives have a fitted effect of over 35% in size; note: potency is the fitted concentration of half-maximal effect; for Viability: series mostly up to about 46 µM
# Outline: as §1
# [9] = Quantitative highthroughput screen to assess conditional lethalithy of SEM cells grown in RPMI1640 with unreated serum (RPMI+s) (AID 1963883); note: nearly all actives have a fitted effect of over 35% in size; note: potency is the fitted concentration of half-maximal effect
# Outline: as §1
# [10] = Quantitative highthroughput screen to assess conditional lethalithy of SEM cells grown in RPMI1640 with dialyzed fetal bovine serum (RPMI+ds) (AID 1963884); note: nearly all actives have a fitted effect of over 35% in size; note: potency is the fitted concentration of half-maximal effect; for Viability: series mostly up to about 46 µM
# Outline: as §1
# [11] = Cellular viability qHTS for adrenocortical cancer (ACC) cell line SW-13 (AID 1963989); conditions: SW-13 ACC cells viability, CellTiter-Glo, 48 h; activity (max response): stronger effect = lower value; note: nearly all actives have a fitted effect of over 65% in size; note: potency is the fitted concentration of half-maximal effect;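 for activity (max response): cells grown in serum-free medium with ITS supplement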
# Outline: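 Luminescent ATP read-out (CellTiter-Glo, 20 min at room temperature) measured metabolically competent SW-13 cells after 48 h compound treatment. Final concentrations spanned up to 46 uM; bortezomib served as positive control.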
# [12] = Cellular viability qHTS for adrenocortical cancer (ACC) cell line NCI-H295R (AID 1963990); note: nearly all actives have a fitted effect of over 60% in size; note: potency is the fitted concentration of half-maximal effect
# Outline: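 IC50 and maximal efficacy derive from four-parameter logistic modelling of titration curves, with reads scaled between DMSO-only wells (0%) and doxorubicin hydrochloride (100% inhibition). Compounds spanned up to 46 uM over 48 h.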
# [13] = Quantitative highthroughput screen to assess conditional lethalithy of P12 Ichikawa cells grown in RPMI1640 with untreated serum (RPMI+s) (AID 1963881); conditions: Potency: viability; note: nearly all actives have a fitted effect of over 35% in size; note: potency is the fitted concentration of half-maximal effect; for Viability: series mostly up to about 46 µM
# Outline: as §1
SMILES,Potency [1],Potency [2],Potency [3],Potency [4],Potency [5],Potency [6],Potency [7],Potency [8],Potency [9],Potency [10],activity (max response) [11],Potency [12],Potency [13],Potency [11]
Cc1ccc(-n2nc(C(C)(C)C)cc2NC(=O)Nc2ccc(OCCN3CCOCC3)c3ccccc23)cc1,8.2 µM (active),2.59 µM (active),inactive,inactive,inactive,inactive,inactive,10500 nM (active),132 nM (active),9350 nM (active),-16.6% (inactive),inactive,,
OC(Cn1cncn1)(Cn1cncn1)c1ccc(F)cc1F,inactive,inactive,inactive,inactive,inactive,inactive,,inactive,inactive,inactive,1.07% (inactive) and 11% (inactive),inactive,inactive,
O=c1cc(N2CCOCC2)oc2c(-c3cccc4c3sc3ccccc34)cccc12,1.48 µM (active),1.86 µM (active),inactive,inactive,inactive,inactive,inactive,,,,,12600 nM (active),inactive,25100 nM (active)
COCCOc1nc(-c2ccc(Cl)c(Cl)c2)n(-c2ccc(NC(=O)CCl)cc2)n1,2.31 µM (active),1.48 µM (active),inactive,inactive,inactive,inactive,inactive,inactive,inactive,inactive,,199 nM (active),,4470 nM (active)
N[C@@]1(C(=O)O)CS(=O)(=O)[C@H]2[C@H](C(=O)O)[C@H]21,inactive,inactive,inactive,inactive,inactive,inactive,inactive,,,,10.9% (inactive),inactive,inactive,
Cc1nc(-c2ccc(OCC(C)C)c(C#N)c2)sc1C(=O)O,inactive,inactive,inactive,inactive,inactive,inactive,inactive,inactive,inactive,inactive,5.55% (inactive) and 8.19% (inactive),inactive,,
CC(C)(C)C(=O)Oc1ccc(S(=O)(=O)Nc2ccccc2C(=O)NCC(=O)O)cc1,inactive,inactive,inactive,inactive,inactive,inactive,,inactive,inactive,inactive,1.32% (inactive) and -4.44% (inactive),inactive,inactive,
CC(C)OC(=O)C(C)(C)Oc1ccc(C(=O)c2ccc(Cl)cc2)cc1,inactive,inactive,inactive,inactive,inactive,inactive,inactive,,,,,inactive,inactive,
CCCc1nc2c(C)cc(-c3nc4ccccc4n3C)cc2n1Cc1ccc(-c2ccccc2C(=O)O)cc1,750 nM (active) and inactive,inactive,inactive,inactive,inactive,inactive,inactive,inactive,inactive,inactive,3.79% (inactive) and 0.0088% (inactive),inactive,,
c1ccc2c(CCNc3ccc(Nc4ccncc4)cc3)c[nH]c2c1,1.16 µM (active) and 525 nM (active),731 nM (active) and 590 nM (active),16600 nM (active),18700 nM (active),14800 nM (active),23500 nM (active),,935 nM (active),372 nM (active),833 nM (active),,3550 nM (active),16600 nM (active),1580 nM (active)
O=C(O)c1ccccc1C(=O)Nc1ccc(-c2ccccc2)cc1,inactive,inactive,inactive,inactive,inactive,inactive,inactive,,,,-5.47% (inactive),inactive,inactive,
CC[C@@]1(O)C(=O)OCc2c1cc1n(c2=O)Cc2cc3cc(O)ccc3nc2-1,0.0186 µM (active),0.0186 µM (active),118 nM (active),148 nM (active),83.3 nM (active),33.2 nM (active),,52.6 nM (active),41.8 nM (active),46.9 nM (active),,1580 nM (active),29.6 nM (active),224 nM (active)
